The full ranking holds about 140,000 sequences; the median of “enrichment ratio after two sorts for PhoP signalling” is about 0, and the highest 2% start at about 11. The full list was thinned out, with the highest values kept by preference.

Data on 158 variants can be found in a collection of fitness landscapes (doi:10.1126/science.1257360).

B1: PhoQ; a variant is named by its letters at X, in order, P23837 (parent)
chain: MKKLLRLFFPLSLRVRFLLATAAVVLVLSLAYGMVALIGYSVSFDKTTFRLLRGESNLFYTLAKWENNKLHVELPENIDKQSPTMTLIYDENGQLLWAQRDVPWLMKMIQPDWLKSNGFHEIEADVNDTSLLLSGDHSIQQQLQEVREDDDDAEMTHSVAVNVYPATSRMPKLTIVVVDTIPVELKSSYMVWSWFIYVLSANLLLVIPLLWVAAWWSLRPIEALAKEVRELEEHNRELLNPATTRELTSLVRNLNRLLKSERERYDKYRTTLTDLTHSLKTPLXXLQXXLRSLRSEKMSVSDAEPVMLEQISRISQQIGYYLHRASMRGGTLLSRELHPVAPLLDNLTSALNKVYQRKGVNISLDISPEISFVGEQNDFVEVMGNVLDNACKYCLEFVEISARQTDEHLYIVVEDDGPGIPLSKREVIFDRGQRVDTLRPGQGVGLAVAREITEQYEGKIVAGESMLGGARMEVIFGRQHSAPKDE

This assay covers variants of B1. The assay is described as follows: enrichment ratio after two sorts for PhoP signalling (ratio (wild type AVST 3.29)); higher = more functional. The following applies: with PhoP (E. coli).
On to LGQL, for which the enrichment ratio is not above 0.25.
Turning to QDGH, the enrichment ratio is not above 0.25.
In the case of FQCM it was 10.7; in that of TQCM, 33.7.
With HECK, the enrichment ratio is not above 0.25.
HFCM: the enrichment ratio is 1.37.
Regarding IQCM, the enrichment ratio was not above 0.25.
SNCM: the enrichment ratio stood at 11.2.
As for HECM, the figure is 24; as for NQCM, not above 0.25.
In the case of DWCM it was not above 0.25; in that of KQCM, not above 0.25; in that of SQCM, 19.2.
In the case of EQCM it was not above 0.25; in that of SQKE, not above 0.25.
On to PCCP, for which the enrichment ratio was not above 0.25.
For PFFR, the enrichment ratio was not above 0.25.
As for LMAE, the enrichment ratio was not above 0.25.
In the case of MLGA, the enrichment ratio is not above 0.25.
In the case of SMKT it was not above 0.25; in that of AWAS, not above 0.25; in that of IGQR, not above 0.25.
As for DAQH, the figure is not above 0.25; as for MEHG, 11.9.
In the case of MTHG, the enrichment ratio is not above 0.25.
As for STHG, the figure is not above 0.25; as for YYHG, not above 0.25.
Turning to QEHG, the enrichment ratio stood at 11.2.
As for QPHG, the figure is not above 0.25; as for HDSR, not above 0.25; as for DTEC, not above 0.25.
Regarding LQRA, the enrichment ratio is not above 0.25.
As for AIQG, the figure is not above 0.25.
As for YGYF, the figure is not above 0.25.
As for GGAK, the figure is not above 0.25.
Regarding NGRQ, the enrichment ratio is not above 0.25.
As for SNNN, the figure is 16.8; as for SNCL, 14.4; as for SRNN, not above 0.25.
For the variant SNVN, the enrichment ratio worked out at 13.3.
In the case of SNMN it was 22.4.
As for IQCL, the figure is not above 0.25; as for SNQN, not above 0.25; as for NQCL, not above 0.25.
For the variant HEMN, the enrichment ratio was not above 0.25.
As to SNPN, the enrichment ratio was not above 0.25.
Take SLNN: the enrichment ratio is not above 0.25.
Turning to SPVN, the enrichment ratio is not above 0.25.
Turning to TFHC, the enrichment ratio was not above 0.25.
As for NQTW, the figure is not above 0.25; as for ARRF, not above 0.25; as for VRLN, not above 0.25.
As to SLVN, the enrichment ratio was 1.02.
For the variant SQVN, the enrichment ratio amounted to 20.3.
For SQSL, the enrichment ratio amounted to 9.58.
As for SRSL, the figure is not above 0.25.
As for SQVY, the figure is 14.2; as for SNSL, 16.8.
For GQCL, the enrichment ratio was 7.51.
In the case of SRCL it was 6.4; in that of SQCL, 12.1.
Turning to NQVN, the enrichment ratio is not above 0.25.
Regarding SLVY, the enrichment ratio was not above 0.25.
For the variant SPVY, the enrichment ratio is not above 0.25.
As for GRRN, the figure is not above 0.25; as for QVFR, not above 0.25; as for QFNA, not above 0.25.
Regarding FSTQ, the enrichment ratio was not above 0.25.
Consider NDYC, for which the enrichment ratio was not above 0.25.
As for PTST, the figure is not above 0.25; as for QIDF, not above 0.25.
For NSVL, the enrichment ratio is not above 0.25.
As for LHGW, the figure is not above 0.25; as for NGIL, not above 0.25.
For LHHH, the enrichment ratio was not above 0.25.
As for ELYP, the figure is not above 0.25.
In the case of MKVN it was not above 0.25; in that of LNSL, not above 0.25.
For TNSL, the enrichment ratio was 12.2.
Regarding WNNL, the enrichment ratio is not above 0.25.
As for SNEL, the enrichment ratio is not above 0.25.
In the case of WRMN, the enrichment ratio is not above 0.25.
As to SNNL, the enrichment ratio was 13.1.
As for MEVN, the figure is 17.3; as for QEVN, not above 0.25.
In the case of MNSL it was 4.59; in that of SNRL, not above 0.25; in that of WNMN, 12.
As for GPCQ, the figure is not above 0.25; as for HTRL, not above 0.25.
With WHQP, the enrichment ratio was not above 0.25.
In the case of WEDV it was not above 0.25.
In the case of HDYF it was not above 0.25; in that of AHNC, not above 0.25.
With WAWV, the enrichment ratio is not above 0.25.
As to PHYI, the enrichment ratio is not above 0.25.
As for RGSM, the figure is not above 0.25.
As to WFSM, the enrichment ratio was not above 0.25.
As for CVSM, the enrichment ratio is not above 0.25.
As for TGSM, the figure is 23.5.
For CFSM, the enrichment ratio stood at 18.5.
As for GGSM, the figure is 7.14.
As for KTCN, the figure is not above 0.25; as for HRWF, not above 0.25; as for DYHL, not above 0.25.
In the case of MICN it was 31.9; in that of MICI, 0.945.
With MINL, the enrichment ratio is not above 0.25.
In the case of MILN it was 17.5; in that of MFCN, not above 0.25; in that of MIWN, not above 0.25.
On to MIRW, for which the enrichment ratio was not above 0.25.
For SSFG, the enrichment ratio was not above 0.25.
As for ACVT, the figure is 1.11.
As for ACWI, the enrichment ratio is not above 0.25.
As for ACLT, the figure is 11.7.
As for ACIV, the figure is 0.927; as for AILK, 2.69; as for ACNT, not above 0.25.
ACVL: the enrichment ratio came out at 5.91.
As for ACLL, the figure is 13.3; as for ACHK, not above 0.25.
On to ACWL, for which the enrichment ratio was not above 0.25.
Regarding ACLV, the enrichment ratio worked out at 16.
In the case of ACLK, the enrichment ratio was found to be 13.7.
As for FPKK, the figure is not above 0.25; as for KLEK, not above 0.25; as for STHN, not above 0.25.
For CFKF, the enrichment ratio was not above 0.25.
In the case of MMGD it was not above 0.25.
In the case of TVTR it was 2.26; in that of TRGD, not above 0.25; in that of QIWC, not above 0.25.
As for KYLR, the figure is not above 0.25; as for TGGL, 3.52; as for YWNM, not above 0.25.
Consider YRPI, for which the enrichment ratio was not above 0.25.
In the case of ACCN it was 12.1; in that of ACLS, 6.09.
As to KCCN, the enrichment ratio is not above 0.25.
As for ACYM, the figure is 0.253; as for AKCN, 5.46.
Regarding ACLI, the enrichment ratio turned out to be 5.06.
As for ACNS, the enrichment ratio was not above 0.25.
As for ACLA, the figure is 11.6; as for ACLN, 13.6.
As for ACLC, the figure is 12.2.
Regarding ACDS, the enrichment ratio stood at 0.253.
As for ACIC, the figure is 9.45.
In the case of KVRT it was not above 0.25.
For the variant AYPT, the enrichment ratio was not above 0.25.
As for QIHR, the enrichment ratio was not above 0.25.
In the case of QDCY it was not above 0.25; in that of AARG, not above 0.25.
Regarding DLGS, the enrichment ratio was not above 0.25.
On to VYSL, for which the enrichment ratio is not above 0.25.
As for PPRP, the figure is not above 0.25; as for PSLE, not above 0.25.
